Data reported in PubChem BioAssay (EPA / NIEHS).
Values joined by “and” are separate entries in the source; they are usually repeats but may differ in a detail not shown here. Equal values may be shown once. Inconclusive results are not listed. More than one record can exist for a structure, and the calls need not agree. Active and inactive are the calls of the source. The calls were made as follows, unless noted: active = hit-call score of the fitted dose curve at least 0.9, where 1 is the maximum; inactive = score below 0.9.

Key:
[1] = ATG_NFI_CIS: Attagene CIS-FACTORIAL HepG2 Assay for human Nuclear Factor I (NFI) (AID 2282989); settings: HepG2 cis-regulatory reporter, NFI response element transcription; actives raise or lower the signal
Outline: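 Transfected HepG2 liver cells, exposed 24 h, supplied total RNA for oligo(dT) reverse transcription and reporter-specific PCR. Labelled, HpaI-cut fragments were sized by capillary electrophoresis; DMSO set the baseline for bidirectional fitting.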

[2] = molecular target: Myc proto-oncogene protein (Homo sapiens) (UniProt P01106); test: ATG_Myc_CIS: Attagene CIS-FACTORIAL HepG2 Assay for human Myelocytomatosis (Myc) Proto-Oncogene Transcription Factor (AID 2282990); settings: HepG2, Attagene cis-reporter transcription factor activity; actives raise or lower the signal
Myc proto-oncogene protein (Homo sapiens), sequence (P01106 whole entry, looked up, the tested form may be a part): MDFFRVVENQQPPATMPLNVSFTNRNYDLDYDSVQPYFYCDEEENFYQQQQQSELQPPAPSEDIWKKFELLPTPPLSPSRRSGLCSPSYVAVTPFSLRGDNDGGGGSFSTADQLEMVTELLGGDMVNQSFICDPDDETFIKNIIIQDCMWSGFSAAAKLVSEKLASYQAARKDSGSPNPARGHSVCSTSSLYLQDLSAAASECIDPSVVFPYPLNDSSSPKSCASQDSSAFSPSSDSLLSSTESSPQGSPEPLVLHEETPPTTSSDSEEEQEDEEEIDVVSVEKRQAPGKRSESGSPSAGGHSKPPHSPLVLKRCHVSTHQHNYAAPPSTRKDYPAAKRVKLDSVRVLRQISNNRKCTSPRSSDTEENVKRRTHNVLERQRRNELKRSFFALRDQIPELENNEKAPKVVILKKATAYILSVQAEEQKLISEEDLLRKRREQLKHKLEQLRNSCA
Outline: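 Fluorescence intensity of reporter-specific cDNA fragments, separated by capillary electrophoresis, gives the signal. Transfected HepG2 cells carrying cis-promoter reporter constructs are incubated with compound for 24 h; DMSO serves as baseline.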

[3] = ATG_NF_kB_CIS: Attagene CIS-FACTORIAL HepG2 Assay for human Nuclear Factor Kappa B (NF-kB) (AID 2282991); settings: HepG2 Attagene cis-factorial NF-kB reporter mRNA; actives raise or lower the signal
Outline: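 Fluorescence of labelled RT-PCR products separated by capillary electrophoresis gives reporter mRNA levels from transfected HepG2 cells exposed 24 h; values are fitted in both directions relative to DMSO.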

[4] = ATG_NRF2_ARE_CIS: Attagene CIS-FACTORIAL HepG2 Assay for human Nuclear Factor Erythroid 2 Related Factor 2 (NFR2) response to Antioxidant Response Elements (ARE) (AID 2282992); settings: HepG2 Attagene ARE/NRF2 reporter, transcription factor activity; actives raise or lower the signal
Outline: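 HepG2 cells transiently transfected with multiplexed cis-element reporter constructs, 24 h after chemical dosing; reporter mRNA quantified by RT-PCR, fluorescent primer extension, HpaI digestion and capillary electrophoresis. Bidirectional fit relative to DMSO.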

[5] = ATG_Oct_MLP_CIS: Attagene CIS-FACTORIAL HepG2 Assay for human Octamer-Binding Transcription Factor (Oct) (AID 2282993); settings: HepG2 Attagene cis-factorial Oct reporter, mRNA; actives raise or lower the signal
Outline: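 Using HepG2 cells bearing transfected cis-reporter constructs, mRNA induction was read after 24 h by fluorescent RT-PCR and capillary electrophoresis, with DMSO defining baseline for gain- or loss-of-signal fits.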

[6] = molecular target: Cellular tumor antigen p53 (Homo sapiens) (UniProt P04637); test: ATG_p53_CIS: Attagene CIS-FACTORIAL HepG2 Assay for human p53 Transcription Factor (AID 2282994); settings: HepG2 p53 cis-element reporter, Attagene mRNA; actives raise or lower the signal
Cellular tumor antigen p53 (Homo sapiens), sequence (P04637 whole entry, looked up): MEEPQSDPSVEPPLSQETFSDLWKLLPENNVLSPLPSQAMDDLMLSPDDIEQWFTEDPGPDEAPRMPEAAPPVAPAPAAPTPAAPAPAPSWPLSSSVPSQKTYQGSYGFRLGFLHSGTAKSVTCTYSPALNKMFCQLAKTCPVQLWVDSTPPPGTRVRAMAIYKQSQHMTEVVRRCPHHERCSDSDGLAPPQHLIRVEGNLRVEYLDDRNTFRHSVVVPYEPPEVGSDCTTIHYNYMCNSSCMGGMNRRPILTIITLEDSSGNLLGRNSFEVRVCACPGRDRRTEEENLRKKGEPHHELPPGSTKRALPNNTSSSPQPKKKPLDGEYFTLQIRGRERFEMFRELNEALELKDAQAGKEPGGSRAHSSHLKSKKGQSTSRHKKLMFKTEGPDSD
Outline: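 HepG2 cells transiently transfected with cis-regulated multiple reporter transcription units, dosed 24 h. Reporter mRNA measured by RT-PCR, 6-FAM primer extension, HpaI digestion and capillary electrophoresis; bidirectional fit relative to DMSO.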

[7] = BSK_3C_TissueFactor: BioMAP Diversity Plus: 3C Assay for Tissue Factor Biomarker Activity (AID 2282997); settings: BioMAP 3C HUVEC, tissue factor biomarker readout; actives raise or lower the signal
Outline: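 Human vascular primary cells (umbilical vein endothelium) received test chemical; Tissue Factor was determined by ELISA at 24 h, and both gain and loss of signal versus DMSO were fitted.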

[8] = BSK_3C_uPAR: BioMAP Diversity Plus: 3C Assay for Urokinase-type plasminogen activator receptor (uPAR) Biomarker Activity (AID 2282998); settings: BioMAP 3C HUVEC, uPAR biomarker ELISA; actives raise or lower the signal
Outline: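 In this endothelial cell-based assay, human umbilical vein primary cells were treated with chemicals and harvested at 24 h. uPAR was quantified using ELISA, with gains or losses fitted relative to DMSO controls.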

[9] = BSK_3C_VCAM1: BioMAP Diversity Plus: 3C Assay for Vascular cell adhesion molecule 1 (VCAM1) Biomarker Activity (AID 2282999); settings: BioMAP 3C HUVEC, VCAM1 ELISA, cytokine-stimulated; actives raise or lower the signal
Outline: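 Human umbilical vein endothelial cells (3C system), biomarker read by ELISA 24 h after dosing; bidirectional fit against DMSO baseline. Cytotoxicity tracked by SRB total-protein staining in parallel cultures at biomarker time.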

[10] = BSK_4H_Eotaxin3: BioMAP Diversity Plus: 4H Assay for Eotaxin 3 Biomarker Activity (AID 2283000); settings: primary human endothelial cells (HUVEC); actives raise or lower the signal
Outline: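 Readout is Eotaxin-3 (CCL26) level by ELISA in primary human umbilical vein endothelial cells harvested 24 h after chemical exposure; activity fitted in both directions against DMSO control.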

[11] = molecular target: human Peroxisome Proliferator-activated Receptor alpha (PPARa), PPARA (gene 5465) (UniProt Q07869); test: ATG_PPARa_TRANS: Attagene TRANS-FACTORIAL HepG2 Assay for human Peroxisome Proliferator-activated Receptor alpha (PPARa) (AID 2283001; active = hit-call score of the fitted dose curve at least 0.9, where 1 is the maximum)
human Peroxisome Proliferator-activated Receptor alpha (PPARa), PPARA (gene 5465), sequence (Q07869 whole entry, looked up, the tested form may be a part): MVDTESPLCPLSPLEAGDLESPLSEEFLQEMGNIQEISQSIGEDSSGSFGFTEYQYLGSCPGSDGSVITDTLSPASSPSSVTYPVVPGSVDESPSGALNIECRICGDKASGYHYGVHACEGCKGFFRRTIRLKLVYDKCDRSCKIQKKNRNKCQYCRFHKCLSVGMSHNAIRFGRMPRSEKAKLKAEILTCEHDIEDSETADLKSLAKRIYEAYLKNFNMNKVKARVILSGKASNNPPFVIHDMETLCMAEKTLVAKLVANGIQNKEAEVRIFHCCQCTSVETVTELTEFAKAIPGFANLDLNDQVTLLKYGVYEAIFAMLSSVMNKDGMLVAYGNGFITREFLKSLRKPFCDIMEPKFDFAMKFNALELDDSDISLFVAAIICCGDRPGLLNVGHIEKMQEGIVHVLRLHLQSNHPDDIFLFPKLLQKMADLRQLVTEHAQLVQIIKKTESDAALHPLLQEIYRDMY
Outline: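 Measures transcriptional activity of an exogenous chimeric PPARa-Gal4 protein in transiently transfected HepG2 cells after 24 h dosing. Reporter mRNA quantified via RT-PCR and capillary electrophoresis; DMSO served as negative control.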

[12] = molecular target: human Peroxisome Proliferator-activated Receptor delta (PPARd), PPARD (gene 5467) (UniProt Q03181); test: ATG_PPARd_TRANS: Attagene TRANS-FACTORIAL HepG2 Assay for human Peroxisome Proliferator-activated Receptor delta (PPARd) (AID 2283002; active = hit-call score of the fitted dose curve at least 0.9, where 1 is the maximum)
human Peroxisome Proliferator-activated Receptor delta (PPARd), PPARD (gene 5467), sequence (Q03181 whole entry, looked up, the tested form may be a part): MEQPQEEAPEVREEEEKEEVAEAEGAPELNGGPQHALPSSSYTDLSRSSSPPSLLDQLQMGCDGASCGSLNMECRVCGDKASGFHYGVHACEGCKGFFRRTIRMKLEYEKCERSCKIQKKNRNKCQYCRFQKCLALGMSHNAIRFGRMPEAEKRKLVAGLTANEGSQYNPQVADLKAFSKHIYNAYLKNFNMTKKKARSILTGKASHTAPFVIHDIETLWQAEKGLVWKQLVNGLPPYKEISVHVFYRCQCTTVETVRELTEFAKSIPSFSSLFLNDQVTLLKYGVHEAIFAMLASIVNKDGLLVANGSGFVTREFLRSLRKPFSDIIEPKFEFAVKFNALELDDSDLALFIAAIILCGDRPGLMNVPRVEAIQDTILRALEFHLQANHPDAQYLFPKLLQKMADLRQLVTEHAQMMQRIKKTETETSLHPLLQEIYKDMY
Outline: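 Fluorescence from capillary electrophoresis of labelled RT-PCR reporter fragments gives the signal; DMSO sets baseline. Cells: HepG2 transiently carrying GAL4-UAS reporter units plus chimeric nuclear receptor-Gal4 proteins, exposed to chemicals for 24 h.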

[13] = read-out: Intercellular Adhesion Molecule 1 (ICAM1), ICAM1 (gene 3383); test: BSK_3C_ICAM1: BioMAP Diversity Plus: 3C Assay for Intercellular Adhesion Molecule 1 (ICAM1) Biomarker Activity (AID 2283003); settings: primary human endothelial cells (HUVEC); actives raise or lower the signal
Outline: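 Human vascular endothelial primary cells, 3C conditions, 24 h treatment. ICAM-1 by ELISA.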

[14] = BSK_3C_Proliferation: Cell Proliferation Assessment in the BioMAP Diversity Plus: 3C Assay (AID 2283006); settings: primary human endothelial cells (HUVEC);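 as to AC50: potency may reflect either rise or fall in cell number versus DMSO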
Outline: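 Proliferation of human vascular endothelial primary cells after 48 h dosing, quantified as SRB-stained protein at 560 nm relative to DMSO.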

[15] = molecular target: Nuclear receptor subfamily 1 group I member 2 (Homo sapiens) (UniProt O75469); test: ATG_PXR_TRANS: Attagene TRANS-FACTORIAL HepG2 Assay for human Pregnane X Receptor (PXR) (AID 2283008; active = hit-call score of the fitted dose curve at least 0.9, where 1 is the maximum)
Nuclear receptor subfamily 1 group I member 2 (Homo sapiens), sequence (O75469 whole entry, looked up, the tested form may be a part): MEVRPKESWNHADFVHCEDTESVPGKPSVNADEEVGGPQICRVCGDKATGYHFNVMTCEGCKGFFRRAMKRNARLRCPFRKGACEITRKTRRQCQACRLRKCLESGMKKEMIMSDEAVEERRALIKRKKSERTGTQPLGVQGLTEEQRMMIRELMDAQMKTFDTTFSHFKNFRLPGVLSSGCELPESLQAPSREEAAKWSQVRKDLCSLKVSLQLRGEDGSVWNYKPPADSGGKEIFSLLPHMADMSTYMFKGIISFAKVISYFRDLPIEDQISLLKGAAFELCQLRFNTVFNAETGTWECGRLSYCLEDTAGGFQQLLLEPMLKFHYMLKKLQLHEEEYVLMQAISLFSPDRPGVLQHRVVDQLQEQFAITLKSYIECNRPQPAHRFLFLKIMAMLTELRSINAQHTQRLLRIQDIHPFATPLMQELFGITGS
Outline: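 HepG2 cells transiently transfected with GAL4-UAS reporter units and PXR-Gal4 chimera, exposed 24 h. Reporter mRNA quantified by RT-PCR, fluorescent labelling, HpaI digestion and capillary electrophoresis; gain of signal vs DMSO.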

[16] = molecular target: human RAR-related Orphan Receptor beta (RORb), RORB (gene 6096) (UniProt Q92753); test: ATG_RORb_TRANS: Attagene TRANS-FACTORIAL HepG2 Assay for human RAR-related Orphan Receptor beta (RORb) (AID 2283010; active = hit-call score of the fitted dose curve at least 0.9, where 1 is the maximum)
human RAR-related Orphan Receptor beta (RORb), RORB (gene 6096), sequence (Q92753 whole entry, looked up, the tested form may be a part): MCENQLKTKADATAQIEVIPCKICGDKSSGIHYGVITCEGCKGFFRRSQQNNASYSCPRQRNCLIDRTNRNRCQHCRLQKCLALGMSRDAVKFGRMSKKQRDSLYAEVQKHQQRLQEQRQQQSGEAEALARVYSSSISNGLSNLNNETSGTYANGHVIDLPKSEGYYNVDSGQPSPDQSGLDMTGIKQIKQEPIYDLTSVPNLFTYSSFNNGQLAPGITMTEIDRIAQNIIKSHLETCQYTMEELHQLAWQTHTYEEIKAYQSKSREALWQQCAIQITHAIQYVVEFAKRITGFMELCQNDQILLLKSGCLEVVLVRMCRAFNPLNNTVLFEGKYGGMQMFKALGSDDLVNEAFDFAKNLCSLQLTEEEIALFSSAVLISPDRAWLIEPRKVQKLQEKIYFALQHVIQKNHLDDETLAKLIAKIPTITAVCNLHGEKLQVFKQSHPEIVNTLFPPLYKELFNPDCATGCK
Outline: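 In this TRANS-format test, human HepG2 cells express chimeric NR-Gal4 fusion proteins driving GAL4-UAS reporters. After 24 h dosing, reporter transcripts are measured by fluorescent RT-PCR/capillary electrophoresis, with DMSO as negative control.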

[17] = molecular target: Peroxisome proliferator-activated receptor gamma (Homo sapiens) (UniProt P37231); test: ATG_PPARg_TRANS: Attagene TRANS-FACTORIAL HepG2 Assay for human Peroxisome Proliferator-activated Receptor-gamma (PPARg) (AID 2283007; active = hit-call score of the fitted dose curve at least 0.9, where 1 is the maximum)
Peroxisome proliferator-activated receptor gamma (Homo sapiens), sequence (P37231 whole entry, looked up): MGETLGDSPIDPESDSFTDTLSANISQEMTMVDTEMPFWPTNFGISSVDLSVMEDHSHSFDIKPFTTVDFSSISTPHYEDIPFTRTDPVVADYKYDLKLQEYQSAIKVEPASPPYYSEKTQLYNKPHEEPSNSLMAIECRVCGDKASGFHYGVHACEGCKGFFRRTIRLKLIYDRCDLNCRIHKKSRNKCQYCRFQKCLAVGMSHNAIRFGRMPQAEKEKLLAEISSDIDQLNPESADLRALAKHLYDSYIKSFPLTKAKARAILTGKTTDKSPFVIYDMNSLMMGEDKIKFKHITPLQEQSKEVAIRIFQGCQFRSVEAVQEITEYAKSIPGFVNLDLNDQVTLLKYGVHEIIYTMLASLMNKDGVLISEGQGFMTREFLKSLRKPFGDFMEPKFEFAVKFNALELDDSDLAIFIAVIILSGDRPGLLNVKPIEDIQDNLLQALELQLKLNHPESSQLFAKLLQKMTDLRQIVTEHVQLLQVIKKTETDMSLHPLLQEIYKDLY
Outline: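 Twenty-four hours after chemical dosing of transiently transfected HepG2 cells, isolated RNA was converted to cDNA, reporter sequences amplified and 6-FAM-labelled, then HpaI-digested and analysed by capillary electrophoresis. Signal increase against DMSO was fitted.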

[18] = molecular target: human Retinoic Acid Receptor beta (RARb), RARB (gene 5915) (UniProt P10826); test: ATG_RARb_TRANS: Attagene TRANS-FACTORIAL HepG2 Assay for human Retinoic Acid Receptor beta (AID 2283004; active = hit-call score of the fitted dose curve at least 0.9, where 1 is the maximum)
human Retinoic Acid Receptor beta (RARb), RARB (gene 5915), sequence (P10826 whole entry, looked up, the tested form may be a part): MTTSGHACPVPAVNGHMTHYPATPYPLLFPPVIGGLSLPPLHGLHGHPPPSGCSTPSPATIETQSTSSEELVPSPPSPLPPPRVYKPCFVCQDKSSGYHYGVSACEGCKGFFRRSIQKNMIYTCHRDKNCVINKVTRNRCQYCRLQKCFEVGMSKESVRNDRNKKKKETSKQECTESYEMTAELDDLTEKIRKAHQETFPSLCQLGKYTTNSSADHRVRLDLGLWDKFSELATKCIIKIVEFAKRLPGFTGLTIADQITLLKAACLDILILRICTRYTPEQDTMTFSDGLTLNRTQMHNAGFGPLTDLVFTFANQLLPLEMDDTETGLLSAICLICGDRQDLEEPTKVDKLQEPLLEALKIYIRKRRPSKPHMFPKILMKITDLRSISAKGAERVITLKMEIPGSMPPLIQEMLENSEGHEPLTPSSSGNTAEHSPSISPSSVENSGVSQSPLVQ
Outline: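 Readout is reporter mRNA induction: RNA reverse-transcribed, PCR-amplified, FAM-labelled, HpaI-cut and resolved by capillary electrophoresis. Transiently transfected HepG2 cells carrying exogenous NR–Gal4 chimeras were dosed for 24 h; activity fitted upward relative to DMSO.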

[19] = molecular target: Retinoic acid receptor alpha (Homo sapiens) (UniProt P10276); test: ATG_RARa_TRANS: Attagene TRANS-FACTORIAL HepG2 Assay for human Retinoic Acid Receptor alpha (RARa) (AID 2283005; active = hit-call score of the fitted dose curve at least 0.9, where 1 is the maximum)
Retinoic acid receptor alpha (Homo sapiens), sequence (P10276 whole entry, looked up, the tested form may be a part): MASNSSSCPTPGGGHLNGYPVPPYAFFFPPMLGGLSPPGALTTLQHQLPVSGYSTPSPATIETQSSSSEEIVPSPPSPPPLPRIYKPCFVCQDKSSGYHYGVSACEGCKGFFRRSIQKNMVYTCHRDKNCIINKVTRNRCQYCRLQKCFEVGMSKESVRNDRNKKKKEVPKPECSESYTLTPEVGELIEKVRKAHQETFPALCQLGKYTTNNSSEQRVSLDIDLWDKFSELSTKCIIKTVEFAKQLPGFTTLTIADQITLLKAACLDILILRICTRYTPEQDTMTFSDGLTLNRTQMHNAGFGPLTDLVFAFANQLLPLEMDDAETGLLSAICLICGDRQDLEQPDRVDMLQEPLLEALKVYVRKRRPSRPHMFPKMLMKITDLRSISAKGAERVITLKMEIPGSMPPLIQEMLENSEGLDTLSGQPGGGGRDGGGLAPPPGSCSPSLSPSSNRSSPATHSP
Outline: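 HepG2 transiently transfected with multiplex GAL4-UAS reporter units including a human RARa–GAL4 chimera; 24 h compound exposure. Reporter mRNA quantified by RT-PCR, 6-FAM labeling and capillary electrophoresis; gain of signal versus DMSO.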

[20] = molecular target: human Retinoic Acid Receptor gamma (RARg), RARG (gene 5916) (UniProt P13631); test: ATG_RARg_TRANS: Attagene TRANS-FACTORIAL HepG2 Assay for human Retinoic Acid Receptor gamma (RARg) (AID 2283009; active = hit-call score of the fitted dose curve at least 0.9, where 1 is the maximum)
human Retinoic Acid Receptor gamma (RARg), RARG (gene 5916), sequence (P13631 whole entry, looked up, the tested form may be a part): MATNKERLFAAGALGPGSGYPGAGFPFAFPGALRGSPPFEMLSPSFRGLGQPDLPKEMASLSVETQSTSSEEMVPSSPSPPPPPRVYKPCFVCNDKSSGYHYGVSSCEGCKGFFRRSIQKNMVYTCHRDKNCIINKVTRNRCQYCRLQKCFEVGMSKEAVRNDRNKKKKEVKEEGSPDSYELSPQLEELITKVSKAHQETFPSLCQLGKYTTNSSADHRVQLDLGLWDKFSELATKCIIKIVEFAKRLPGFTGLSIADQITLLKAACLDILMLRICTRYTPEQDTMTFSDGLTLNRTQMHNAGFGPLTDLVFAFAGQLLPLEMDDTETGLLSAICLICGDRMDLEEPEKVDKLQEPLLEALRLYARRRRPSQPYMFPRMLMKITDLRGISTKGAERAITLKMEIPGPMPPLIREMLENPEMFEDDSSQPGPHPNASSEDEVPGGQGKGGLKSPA
Outline: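 HepG2, RARg-GAL4 TRANS system, 24 h exposure; reporter mRNA by RT-PCR + CE fluorescence; increase over DMSO.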

Measured: AC50

CCC12COCN1COC2
not listed: [17] | [18] | [19] | [20]
inactive: all other assays above

CN(C)[C@@H]1C(=O)C(C(N)=O)=C(O)[C@@]2(O)C(=O)C3=C(O)c4c(O)cccc4[C@@](C)(O)[C@H]3C[C@@H]12
not listed: [16] | [18] | [19] | [20]
inactive: all other assays above

Oc1ccccc1Cl
active: [4] 52 µM
not listed: [12] | [16] | [18] | [19] | [20]
inactive: all other assays above

C=CCc1ccc2c(c1)OCO2
not listed: [12] | [16] | [18] | [19] | [20]
inactive: all other assays above

CC(C)(C)OOC(=O)c1ccccc1
active: [4] 79.5 µM | [6] 136 µM
not listed: [15] | [16] | [17] | [18] | [19] | [20]
inactive: all other assays above

CCCCCCCCOC(=O)c1ccc(C(=O)OCCCCCCCC)c(C(=O)OCCCCCCCC)c1
not listed: [12] | [15] | [16] | [20]
inactive: all other assays above

Nc1ccc(Cc2ccc(N)cc2)cc1
not listed: [12] | [15] | [16] | [19] | [20]
inactive: all other assays above

CCCCOC(=O)c1ccccc1C(=O)OCc1ccccc1
active: [4] 48.3 µM | [14] 14.4 µM
not listed: [16] | [17] | [18] | [19] | [20]
inactive: all other assays above

CO[C@@H]1[C@H](OC(=O)NC(=O)CCl)CC[C@]2(CO2)[C@H]1[C@@]1(C)O[C@@H]1CC=C(C)C
active: [4] 4.98 µM | [5] 40.5 µM | [7] 3.62 µM | [9] 6.87 µM | [10] 4.41 µM | [14] 0.00962 µM
not listed: [18] | [19] | [20]
inactive: all other assays above

c1ccc2c(c1)oc1ccccc12
not listed: [15] | [16] | [17] | [18] | [19] | [20]
inactive: all other assays above

CC(C)(OOC(C)(C)c1ccccc1)c1ccccc1
active: [1] 59.1 µM | [2] 77.6 µM | [4] 29.1 µM | [5] 59.6 µM | [7] 29 µM | [8] 33.7 µM | [9] 27.7 µM | [10] 29.9 µM | [14] 31.1 µM | [15] 7.09 µM
inactive: [3] | [6] | [11] | [12] | [13] | [17] | [20]

Nc1ccc(Cl)cc1N
active: [4] 5.68 µM | [5] 29.5 µM | [6] 8.6 µM | [9] 4.34 µM | [10] 2.15 µM
not listed: [12] | [16]
inactive: all other assays above

C[C@]12C=CC3=C4CCC(=O)C=C4CC[C@H]3[C@@H]1CC[C@@H]2O
inactive: [1] | [2] | [3] | [4] | [5] | [7] | [10] | [11] | [12] | [13] | [17] | [15] | [16]
active: [1] 11.9 µM | [3] 19.8 µM and 70.6 µM and 40.3 µM | [4] 17.5 µM and 11.3 µM | [5] 71.1 µM and 13.9 µM and 9.62 µM | [8] 7.23 µM | [9] 9.42 µM | [12] 73.6 µM | [14] 6.61 µM | [15] 26.9 µM

Cc1cccc(N)c1N
active: [4] 21.6 µM | [5] 167 µM | [9] 16 µM
not listed: [12] | [16]
inactive: all other assays above

c1ccc2c(c1)-c1cccc3cccc-2c13
active: [7] 0.669 µM
inactive: all other assays above
